For 36 compounds, growth yield results are on record in the supplement of paper PMC8007513.

Where a name gives a salt, the structure may show the parent alone. ± gives the standard error. In all, about 1,300 compounds went through this assay and about 130 (10%) showed an effect of 50% or more. The sample holds strong results, similar compounds and a random draw of the others, so the mix is not that of the screen.

This assay deals with Trichoderma virens ATCC 9645. The assay can be described thus: growth yield (OD600) with compound + IPBC relative to untreated control; higher = less growth inhibition. Particulars: compound concentration: 100 uM, IPBC concentration: 200 ng/ml. The procedure, abridged:
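Spores of Trichoderma virens ATCC 9645, taken from potato dextrose agar plates grown for 7 days, were suspended at 15,000 spores ml^−1 in potato dextrose broth. In 96-well plates, 100 μl aliquots held library compounds at 100 μM final, either alone or together with a biocide at 200 ng ml^−1, and were grown at 30 °C. A BioTek EL800 read OD600 at 40 h and 72 h. Growth values are given relative to the control lacking both agents and are means of duplicate screens.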

As to `C[C@]12CC[C@H](O)C[C@H]1CC[C@@H]1[C@@H]2C[C@@H](O)[C@]2(C)[C@@H](C3=CC(=O)OC3)CC[C@]12O` [Digoxigenin] + CCCCNC(=O)OCC#CI [3-iodo-2-propynyl butylcarbamate (IPBC)], the growth yield runs as follows: (40 h) 86.6 ± 2.7%; (72 h) 90.72 ± 0.32%.

As for `COC(=O)[C@@H]1[C@H]2C[C@H]3c4[nH]c5ccccc5c4CCN3C[C@@H]2CC[C@@H]1O` [Yohimbine hydrochloride] + CCCCNC(=O)OCC#CI [3-iodo-2-propynyl butylcarbamate (IPBC)], the growth yield came to 82.4 ± 1.1% (40 h) and 89.25 ± 0.73% (72 h).

Consider `Nc1nc2[nH]cc(CCc3ccc(C(=O)N[C@@H](CCC(=O)O)C(=O)O)cc3)c2c(=O)[nH]1` [Pemetrexed disodium] + CCCCNC(=O)OCC#CI [3-iodo-2-propynyl butylcarbamate (IPBC)], for which the growth yield was 94.8 ± 7.2% (40 h) and 94 ± 4% (72 h).

`CC(CN1c2ccccc2Sc2ccccc21)N(C)C` (configuration not stated) [Promethazine hydrochloride] + CCCCNC(=O)OCC#CI [3-iodo-2-propynyl butylcarbamate (IPBC)]: the growth yield reads like this: (40 h) 78.2 ± 1.9%; (72 h) 94.3 ± 4.1%.

For the compound `CCSc1ccc2c(c1)N(CCCN1CCN(C)CC1)c1ccccc1S2` [Thiethylperazine dimalate] + CCCCNC(=O)OCC#CI [3-iodo-2-propynyl butylcarbamate (IPBC)], the growth yield was determined as 4.45 ± 0.32% (40 h) and 3.25 ± 0.1% (72 h).

With `CCN(CC)C(C)CN1c2ccccc2Sc2ccccc21` (configuration not stated) [Ethopropazine hydrochloride] + CCCCNC(=O)OCC#CI [3-iodo-2-propynyl butylcarbamate (IPBC)], the growth yield runs as follows: (40 h) 72.4 ± 3.8%; (72 h) 89.2 ± 1.6%.

Consider `C[C@]12C=CC(=O)C=C1CC[C@H]1[C@@H]3C[C@@H](O)[C@](O)(C(=O)CO)[C@@]3(C)C[C@H](O)[C@@]12F` [Triamcinolone] + CCCCNC(=O)OCC#CI [3-iodo-2-propynyl butylcarbamate (IPBC)], for which the growth yield is, setting by setting: (40 h) 98.3 ± 3%; (72 h) 97.5 ± 1.9%.

For `COc1ccc(-c2cc(=S)ss2)cc1` [Anethole-trithione] + CCCCNC(=O)OCC#CI [3-iodo-2-propynyl butylcarbamate (IPBC)], the growth yield by setting is: (40 h) 77 ± 1.8%; (72 h) 74.9%.

Regarding `CN1C[C@H](CNC(=O)OCc2ccccc2)C[C@@H]2c3cccc4c3c(cn4C)C[C@H]21` [Metergoline] + CCCCNC(=O)OCC#CI [3-iodo-2-propynyl butylcarbamate (IPBC)], the growth yield by setting is: (40 h) 45.4 ± 15%; (72 h) 112 ± 9.5%.

Regarding `CO[C@]12C[C@@H](COC(=O)c3cncc(Br)c3)CN(C)[C@@H]1Cc1cn(C)c3cccc2c13` [Nicergoline] + CCCCNC(=O)OCC#CI [3-iodo-2-propynyl butylcarbamate (IPBC)], the growth yield reads like this: (40 h) 74.2 ± 8.4%; (72 h) 93 ± 5.3%.

As for `CN1C[C@H](C(=O)N[C@]2(C)O[C@@]3(O)[C@@H]4CCCN4C(=O)[C@H](Cc4ccccc4)N3C2=O)C[C@@H]2c3cccc4[nH]cc(c34)C[C@H]21` [Dihydroergotamine tartrate] + CCCCNC(=O)OCC#CI [3-iodo-2-propynyl butylcarbamate (IPBC)], the growth yield came out at 105 ± 5.2% (40 h) and 107 ± 2.3% (72 h).

In the case of `CC[C@H](C)C(=O)O[C@H]1C[C@@H](C)C=C2C=C[C@H](C)[C@H](CC[C@@H]3C[C@@H](O)CC(=O)O3)[C@H]21` [Lovastatin] + CCCCNC(=O)OCC#CI [3-iodo-2-propynyl butylcarbamate (IPBC)], the growth yield runs as follows: (40 h) 104 ± 4%; (72 h) 103 ± 1.6%.

With `CN1CCN(C(=O)OC2c3nccnc3C(=O)N2c2ccc(Cl)cn2)CC1` (configuration not stated) [Zopiclone] + CCCCNC(=O)OCC#CI [3-iodo-2-propynyl butylcarbamate (IPBC)], the growth yield runs as follows: (40 h) 91.8 ± 2.5%; (72 h) 93 ± 1.4%.

Consider `CC(=O)OC[C@H]1O[C@@H]([S-])[C@H](OC(C)=O)[C@@H](OC(C)=O)[C@@H]1OC(C)=O.CCP(CC)CC.[Au+]` [Auranofin] + CCCCNC(=O)OCC#CI [3-iodo-2-propynyl butylcarbamate (IPBC)], for which the growth yield was determined as 23.2 ± 1.3% (40 h) and 29.7 ± 2.4% (72 h).

Consider `CO[C@H]1/C=C/O[C@@]2(C)Oc3c(C)c(O)c4c(c3C2=O)C2=NC3(CCN(CC(C)C)CC3)NC2=C(NC(=O)/C(C)=C\C=C\[C@H](C)[C@H](O)[C@@H](C)[C@@H](O)[C@@H](C)[C@H](OC(C)=O)[C@@H]1C)C4=O` [Rifabutin] + CCCCNC(=O)OCC#CI [3-iodo-2-propynyl butylcarbamate (IPBC)], for which the growth yield is, setting by setting: (40 h) 99.4%; (72 h) 97.1 ± 8.4%.

For the compound `CC(=O)OCC1=C(C(=O)O)N2C(=O)[C@@H](NC(=O)Cc3cccs3)[C@H]2SC1` [Cephalothin sodium salt] + CCCCNC(=O)OCC#CI [3-iodo-2-propynyl butylcarbamate (IPBC)], the growth yield came to 91.7 ± 8.4% (40 h) and 90.9 ± 7.9% (72 h).

For `CCC(Cc1c(I)cc(I)c(N)c1I)C(=O)O` (configuration not stated) [Iopanoic acid] + CCCCNC(=O)OCC#CI [3-iodo-2-propynyl butylcarbamate (IPBC)], the growth yield came out at 70.2 ± 2.5% (40 h) and 88.3 ± 4.4% (72 h).

Consider `COc1c(N2C[C@@H]3CCCN[C@@H]3C2)c(F)cc2c(=O)c(C(=O)O)cn(C3CC3)c12` [Moxifloxacin] + CCCCNC(=O)OCC#CI [3-iodo-2-propynyl butylcarbamate (IPBC)], for which the growth yield was 109 ± 2.7% (40 h) and 105 ± 3.5% (72 h).

Take `O=C1c2ccccc2S(=O)(=O)N1CCCCN1CCN(c2ncccn2)CC1` [Ipsapirone] + CCCCNC(=O)OCC#CI [3-iodo-2-propynyl butylcarbamate (IPBC)]: the growth yield stood at 87.4 ± 4.8% (40 h) and 90.7 ± 1.8% (72 h).

For `Cc1ccc(N(CC2=NCCN2)c2cccc(O)c2)cc1` [Phentolamine hydrochloride] + CCCCNC(=O)OCC#CI [3-iodo-2-propynyl butylcarbamate (IPBC)], the growth yield (40 h) was determined as 86.25 ± 0.79% and the growth yield (72 h) worked out at 97.64 ± 0.73%.

Regarding `CCCCCC[C@H]1C(=O)O[C@H](C)[C@H](NC(=O)c2cccc(NC=O)c2O)C(=O)O[C@@H](C)[C@@H]1OC(=O)CC(C)C` [Antimycin A] + CCCCNC(=O)OCC#CI [3-iodo-2-propynyl butylcarbamate (IPBC)], the growth yield (40 h) was determined as 17.6 ± 1.1% and the growth yield (72 h) was determined as 42.9 ± 2.4%.

Take `COc1cccc(C2(O)CCCCC2CN(C)C)c1` (configuration not stated) [Tramadol hydrochloride] + CCCCNC(=O)OCC#CI [3-iodo-2-propynyl butylcarbamate (IPBC)]: the growth yield (40 h) came to 87.5 ± 2.1% and the growth yield (72 h) turned out to be 90.51 ± 0.73%.

For `COCCCOc1cc(C[C@@H](C[C@H](N)[C@@H](O)C[C@H](C(=O)NCC(C)(C)C(N)=O)C(C)C)C(C)C)ccc1OC` [Aliskiren hemifumarate] + CCCCNC(=O)OCC#CI [3-iodo-2-propynyl butylcarbamate (IPBC)], the growth yield runs as follows: (40 h) 93.4 ± 5.1%; (72 h) 99.1 ± 1.1%.

Consider `CCOc1ccccc1OC(c1ccccc1)C1CNCCO1` (configuration not stated) [Reboxetine mesylate] + CCCCNC(=O)OCC#CI [3-iodo-2-propynyl butylcarbamate (IPBC)], for which the growth yield by setting is: (40 h) 82.92 ± 0.32%; (72 h) 90.61 ± 0.63%.

For `CC(N)C(O)c1ccccc1` (configuration not stated) [Phenylpropanolamine hydrochloride] + CCCCNC(=O)OCC#CI [3-iodo-2-propynyl butylcarbamate (IPBC)], the growth yield runs as follows: (40 h) 97.1 ± 7.5%; (72 h) 101 ± 3.5%.

For `O=C(O)CN(CCN(CC(=O)O)CC(=O)O)CCN(CC(=O)O)CC(=O)O` [Pentetic acid] + CCCCNC(=O)OCC#CI [3-iodo-2-propynyl butylcarbamate (IPBC)], the growth yield by setting is: (40 h) 18.7 ± 1.6%; (72 h) 88.41 ± 0.73%.

Regarding `CCc1cccc(CC)c1NC(=O)CN(CC(=O)O)CC(=O)O` [Etifenin] + CCCCNC(=O)OCC#CI [3-iodo-2-propynyl butylcarbamate (IPBC)], the growth yield (40 h) turned out to be 87.7 ± 4.1% and the growth yield (72 h) turned out to be 94.4 ± 2.3%.

With `O=P(O)(O)C(O)(Cc1cccnc1)P(=O)(O)O` [Risedronic acid monohydrate] + CCCCNC(=O)OCC#CI [3-iodo-2-propynyl butylcarbamate (IPBC)], the growth yield was found to be 88.8 ± 2.7% (40 h) and 91.66 ± 0.42% (72 h).

For `COc1ccc(C[C@@H]2c3cc(OC)c(OC)cc3CC[N@+]2(C)CCC(=O)OCCCCCOC(=O)CC[N@@+]2(C)CCc3cc(OC)c(OC)cc3[C@H]2Cc2ccc(OC)c(OC)c2)cc1OC` [Cisatracurium besylate] + CCCCNC(=O)OCC#CI [3-iodo-2-propynyl butylcarbamate (IPBC)], the growth yield amounted to 78.3 ± 2.1% (40 h) and 85.9 ± 4.1% (72 h).

With `CC1=C(/C=C/C(C)=C/C=C/C(C)=C\C(=O)O)C(C)(C)CCC1` [Isotretinoin] + CCCCNC(=O)OCC#CI [3-iodo-2-propynyl butylcarbamate (IPBC)], the growth yield is 83.5% (40 h) and 105 ± 16% (72 h).

For the compound `CCCCOc1ccc(C(=O)CCN2CCCCC2)cc1` [Dyclonine hydrochloride] + CCCCNC(=O)OCC#CI [3-iodo-2-propynyl butylcarbamate (IPBC)], the growth yield runs as follows: (40 h) 75.4 ± 1.1%; (72 h) 90.8 ± 1.5%.

On to `CCCCOc1ccc(CC(=O)NO)cc1` [Bufexamac] + CCCCNC(=O)OCC#CI [3-iodo-2-propynyl butylcarbamate (IPBC)], for which the growth yield amounted to 99.59 ± 0.16% (40 h) and 95.438 ± 1e-14% (72 h).

On to `N=C(N)c1ccc(OCCCCCOc2ccc(C(=N)N)cc2)cc1` [Pentamidine isethionate] + CCCCNC(=O)OCC#CI [3-iodo-2-propynyl butylcarbamate (IPBC)], for which the growth yield (40 h) worked out at 2.7 ± 0.48% and the growth yield (72 h) was 2.1 ± 0.42%.

On to `CCCNC(C)(C)COC(=O)c1ccccc1` [Meprylcaine hydrochloride] + CCCCNC(=O)OCC#CI [3-iodo-2-propynyl butylcarbamate (IPBC)], for which the growth yield (40 h) is 87.7 ± 7.6% and the growth yield (72 h) stood at 91.8 ± 5.1%.

In the case of `Nc1nc(O)c2ncn(CCC(CO)CO)c2n1` [Penciclovir] + CCCCNC(=O)OCC#CI [3-iodo-2-propynyl butylcarbamate (IPBC)], the growth yield is 82.76 ± 0.48% (40 h) and 95.6 ± 1.3% (72 h).

Turning to `Cc1ccccc1C(=O)Nc1ccc(C(=O)N2CCCC(O)c3cc(Cl)ccc32)c(C)c1` (configuration not stated) [Tolvaptan] + CCCCNC(=O)OCC#CI [3-iodo-2-propynyl butylcarbamate (IPBC)], the growth yield reads like this: (40 h) 107 ± 2.5%; (72 h) 107.1 ± 0.94%.
